PubChem BioAssay AID540259 (Broad Institute, 2011)
Potency and affinity values are given separately. Active and inactive are the calls of the source.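 The calls were made as follows: active = cell killing, meaning signal decrease, with fitted half-maximal dose at or below ten times the top valid tested dose; inconclusive = poor fit, or flat curve with 30 to 70% signal loss; inactive = the rest.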

Experiment: HeLa cell cytotoxicity, dose response, cytotoxicity control for MITF activator project, CellTiter-Glo luminescence, cherry-pick samples (AID 540259)
Settings: HeLa viability, CellTiter-Glo ATP luminescence, 24 h; series mostly up to 35 µM

Question: For `COCc1nn2c(N)c(-c3ccccc3)cnc2c1-c1ccccc1`, which outcome is on record?
Answer: inactive

Question: For `COC(=O)c1ccc(CSC2=NCCS2)cc1`, which outcome is on record?
Answer: inactive

Question: For `C=CCN=C1S/C(=C\c2ccc(N(C)C)cc2)C(=O)N1CC=C`, which outcome is on record?
Answer: inactive

Question: Which outcome does the source give for `CC1CCc2nc(NC(=O)Cc3cccs3)sc2C1` (stereo unspecified) here?
Answer: inactive

Question: Which outcome does the source give for `COc1cc(/C=C/c2nc3ccccc3c(=O)[nH]2)ccc1OC(F)F` here?
Answer: inactive

Question: With `O=C(Cc1ccccc1F)Nc1ccc(SC(F)F)cc1` as the compound, how does the outcome read?
Answer: inactive

Question: For `Cc1nc2cc3nc(C)sc3cc2s1`, which outcome is on record?
Answer: inactive

Question: Which outcome does the source give for `O=Cc1ccc(OCc2ccc3ccccc3c2)cc1` here?
Answer: inactive

Question: With `COC(=O)c1ccc(N=NN2CCCCC2)cc1` as the compound, how does the outcome read?
Answer: inactive

Question: With `CC(C)C(=O)Nc1cccc(C(=O)Nc2nnc(C(C)C)s2)c1` as the compound, how does the outcome read?
Answer: inactive

Question: For `Cc1ccc(CNc2nc(C)cs2)cc1`, which outcome is on record?
Answer: inactive

Question: For `Nc1nonc1-n1nnc(C(=O)N/N=C/c2ccc(OCc3ccccc3F)cc2)c1CN1CCCCC1`, which outcome is on record?
Answer: inactive

Question: With `Cc1cc(C(=O)Cn2nc(C(=O)O)c3ccccc3c2=O)c(C)n1CC(F)(F)F` as the compound, how does the outcome read?
Answer: inactive

Question: For `c1cncc(-c2nc3ccccc3s2)c1`, which outcome is on record?
Answer: inactive

Question: Which outcome does the source give for `Cc1ccccc1-c1nc(Cc2ccccc2)no1` here?
Answer: inactive

Question: For `c1csc(-c2nc(N3CCCCC3)no2)c1`, which outcome is on record?
Answer: inactive

Question: With `Cc1nc(-c2ccc(NC(=O)c3ccccc3Br)cc2)cs1` as the compound, how does the outcome read?
Answer: inactive

Question: With `Cc1ccc2c(CN3CCC(C)CC3)cc(=O)oc2c1C` as the compound, how does the outcome read?
Answer: inactive

Question: With `Oc1cccc(-c2nc3ccc4ccccc4c3c3c2CCC3)c1` as the compound, how does the outcome read?
Answer: inactive

Question: With `Nc1ccc(-c2nc3ncccc3o2)c(O)c1` as the compound, how does the outcome read?
Answer: inactive

Question: For `c1ccc(COc2ccc(-c3csnn3)cc2)cc1`, which outcome is on record?
Answer: inactive

Question: Which outcome does the source give for `O=C(CCCc1ccccc1)c1ccccc1` here?
Answer: inactive

Question: For `Cc1ccc(S(=O)(=O)Nc2cccc(-c3ccc(N4CCCCCC4)nn3)c2)cc1`, which outcome is on record?
Answer: inactive

Question: Which outcome does the source give for `Cc1ccn2cc(C(=O)Nc3nnc(C)s3)nc2c1` here?
Answer: inactive

Question: With `COc1cccc2[nH]c(=O)c(-c3ccccc3)cc12` as the compound, how does the outcome read?
Answer: inactive

Question: With `O=C(Cc1ccccn1)c1ccc(Cl)cc1` as the compound, how does the outcome read?
Answer: inactive

Question: Which outcome does the source give for `CSc1cccc(NC(=O)c2cnn3ccccc23)c1` here?
Answer: inactive

Question: Which outcome does the source give for `COc1ccc2cc(C(N)=O)c(=Nc3ccccc3)oc2c1` here?
Answer: inactive

Question: Which outcome does the source give for `CCC(=O)c1ccc(OCc2ccccc2)c(OC)c1` here?
Answer: inactive

Question: For `COC(=O)C(Cc1ccc(O)cc1)N1Cc2ccccc2C1=O` (stereo unspecified), which outcome is on record?
Answer: inactive

Question: Which outcome does the source give for `COc1cccc(C2Nc3ccccc3C(=O)N2c2ccc(F)cc2)c1O` (stereo unspecified) here?
Answer: inactive

Question: For `COc1ccc(N=C(C)c2sc3ccccc3c2O)cc1`, which outcome is on record?
Answer: inactive

Question: With `CCCc1nc2ccc(NC(C)=O)cc2c(=O)n1Cc1ccc(Cl)cc1` as the compound, how does the outcome read?
Answer: inactive

Question: Which outcome does the source give for `CC(=O)Nc1ccc2c(c1)ncn2-c1ccccc1` here?
Answer: inactive

Question: For `O=C(Nc1ccc(NC(=O)c2ccccc2F)cc1)c1cccs1`, which outcome is on record?
Answer: inactive

Question: Which outcome does the source give for `O=C(Nc1ccccc1)N1CCC(c2ccccc2)C1` (stereo unspecified) here?
Answer: inactive
